According to PubChem BioAssay (NCATS):
“And” between values parts separate entries of the source, which are not always exact repeats. Equal values may be shown once. Inconclusive results are not listed. A call without a number means that no potency is given here. The source made the active and inactive calls. Unless noted, calls come from the whole dose curve; as a rule, active = well fitted curve in the direction sought with a large enough effect; inconclusive = small, poorly fitted or top-dose-only effect, or another doubt; inactive = no such curve, though single readings can be large; an effect the other way counts as inactive or inconclusive.

Assays:
[1] = P-glycoprotein substrates identified in KB-8-5-11 adenocarcinoma cell line, qHTS therapeutic library screen (AID 1346987); note: nearly all actives have a fitted effect of over 65% in size; note: potency is the fitted concentration of half-maximal effect
Summary of the method: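 Human cervical adenocarcinoma KB-8-5-11 cells, selected in colchicine to over-express P-gp and assayed without it, were exposed for 72 h to titrated compounds. An ATP-based luminescent viability signal gave AC50.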

[2] = Primary qHTS for inhibitors of nuclear receptor binding SET domain protein 2 (NSD2) in an isogenic RCH-ACV NSD2 p.E1099K mutant (9B) (AID 1645876); note: nearly all actives have a fitted effect of over 70% in size; note: potency is the fitted concentration of half-maximal effect
[3] = Primary qHTS for inhibitors of nuclear receptor binding SET domain protein 2 (NSD2) in an RCH-ACV wild type WT cells (2C) (AID 1645877); note: nearly all actives have a fitted effect of over 70% in size; note: potency is the fitted concentration of half-maximal effect
[4] = biological target: Glutathione peroxidase 1 (Homo sapiens) (UniProt P07203); assay: Primary qHTS Assay for Inhibitors of Recombinant Selenoprotein Glutathione Peroxidase 1 (GPX1) (AID 1845191); note: nearly all actives have a fitted effect of over 65% in size; note: potency is the fitted concentration of half-maximal effect
Chain of Glutathione peroxidase 1 (Homo sapiens) (P07203 whole entry, looked up): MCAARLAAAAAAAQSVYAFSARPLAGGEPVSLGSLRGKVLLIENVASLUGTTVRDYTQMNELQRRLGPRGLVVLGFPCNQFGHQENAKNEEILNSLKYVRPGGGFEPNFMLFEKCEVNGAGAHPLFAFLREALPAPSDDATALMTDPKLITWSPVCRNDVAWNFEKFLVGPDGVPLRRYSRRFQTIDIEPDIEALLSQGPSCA
Summary of the method: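 GPX1 10 nM, GR 100 nM, GSH 1 mM, NADPH 0.5 mM, CHP 0.5 mM (final). 30-min cpd preincubation, RT. Ex340/Em450 read t=0, t=15 min.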

[5] = biological target: Phospholipid hydroperoxide glutathione peroxidase GPX4 (Homo sapiens) (UniProt P36969); assay: Primary qHTS Assay for Inhibitors of Recombinant Selenoprotein Glutathione Peroxidase 4 (GPX4) (AID 1845192); details: outcome: dose series up to 50 µM unless noted; note: nearly all actives have a fitted effect of over 65% in size
Chain of Phospholipid hydroperoxide glutathione peroxidase GPX4 (Homo sapiens) (P36969 whole entry, looked up): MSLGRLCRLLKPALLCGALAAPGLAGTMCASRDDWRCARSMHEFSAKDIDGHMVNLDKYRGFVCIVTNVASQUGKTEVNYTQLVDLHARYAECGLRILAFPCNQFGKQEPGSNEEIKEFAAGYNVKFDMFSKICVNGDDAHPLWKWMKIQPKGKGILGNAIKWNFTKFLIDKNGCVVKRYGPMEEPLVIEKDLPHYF
Summary of the method: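 qHTS, GR-coupled: GPX4 200 nM + cpd 30 min RT → GSH 1 mM, NADPH 0.5 mM, GR 100 nM → CHP 0.5 mM start; fluor 340/450 at t0 and t15 min; no-enzyme wells as control.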

[6] = qHTS drug screen for cell cycle checkpoint inhibitors in PARPi-resistant BRCA-mutant ovarian cancer cell lines. (AID 1963452; calls by dose curve; note: potency is the fitted concentration of half-maximal effect); details: PEO1/OlaR viability, CellTiter-Glo luminescence, 96 h; for Z-AUC: stronger effect = lower value
Summary of the method: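 PEO1, PEO4 and PEO1/OlaR ovarian cancer cells, 600 per well, exposed 96 h at 37C to a dilution series. Viability read by CellTiter-Glo luminescence, normalized to DMSO and empty wells; activity summarized as Z-AUC.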

[7] = biological target: Calcium and integrin-binding protein 1 (Homo sapiens) (UniProt Q99828); assay: Primary qHTS for Identification of Calcium Integrin Binding Protein 1 (CIB1) Competitor (AID 1508620);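 note: GST tagged CIB1 binding a fluorescein labelled alphaIIb integrin peptide tracer; top concentration of the series differs between compounds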
Chain of Calcium and integrin-binding protein 1 (Homo sapiens) (Q99828 whole entry, looked up): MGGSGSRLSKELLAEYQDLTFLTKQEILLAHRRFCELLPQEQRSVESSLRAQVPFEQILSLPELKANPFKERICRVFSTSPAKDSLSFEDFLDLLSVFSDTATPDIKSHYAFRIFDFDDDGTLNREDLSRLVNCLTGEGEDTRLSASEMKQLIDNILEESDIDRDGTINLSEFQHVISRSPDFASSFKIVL
Summary of the method: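 Fluorescence polarization competition: CIB1-GST (1 uM final) preincubated with compound 15 min at room temperature, then FITC-labeled alphaIIb peptide (100 nM final) added for another 15 min. Polarization read at Ex 480/Em 540.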

[8] = measured here: PEO1 parental Z-AUC

CN1CCC(c2c(O)cc(O)c3c(=O)cc(-c4ccccc4Cl)oc23)C1CO (stereo unspecified)
Potency [1]: 5.17 µM (active) | Potency [2]: 0.417 µM (active) | Potency [3]: 0.332 µM (active) | Potency [4]: inactive | Potency [5]: inactive | Z-AUC [6]: -0.419 (inactive) | Z-AUC [6, 8]: -1.06 | Z-AUC ([6]; measured here: PEO4 Z-AUC): -0.725

CC1(C)N=C(N)N=C(N)N1c1ccc(Cl)cc1
Potency [1]: inactive

CCCCCCCCCCCCCCCCSCC(COC)COP(=O)([O-])OCC[N+](C)(C)C (stereo unspecified)
Potency [1]: inactive

CN1C/C=C/CCOc2cccc(c2)-c2ccnc(n2)Nc2cccc(c2)C1
Potency [1]: 0.231 µM (active) | Potency [2]: 0.092 µM (active) | Potency [3]: 0.0731 µM (active) | Potency [4]: inactive | Potency [5]: inactive | Potency [6]: 0.549 µM (active) | Z-AUC [6, 8]: -1.71 | Z-AUC ([6]; measured here: PEO4 Z-AUC): -1.51

N#C/C(=C(\N)Sc1ccc(N)cc1)c1ccccc1C(F)(F)F
Potency [1]: inactive

CCOC(=O)CN[C@@H](C(=O)N1CC[C@H]1C(=O)NCc1ccc(/C(N)=N/O)cc1)C1CCCCC1
Potency [4]: inactive | Potency [5]: inactive

NC(=O)c1sc(-c2ccsc2)cc1N
Potency [1]: inactive | Potency [2]: inactive | Potency [3]: inactive | Potency [4]: inactive

O=c1[nH]ccc2c(S(=O)(=O)N3CCCNCC3)cccc12
Potency [1]: inactive | Potency [2]: inactive | Potency [3]: inactive | Potency [4]: inactive

O=C(O)c1ccc2c3c1cccc3c(=O)n1c3ccccc3nc21
Potency [1]: inactive | Potency [3]: inactive | Potency [4]: inactive

CCCCCCCCCCCCC/C=C/[C@@H](O)[C@H](CO)N(C)C
outcome [1]: inactive [at 5.11 µM] | activity change, negative = viability loss [2]: -1.18% [at 4.96 µM] (inactive) | activity change, negative = cell killing [3]: 4.48% [at 4.96 µM] (inactive) | Potency [4]: inactive

CS(=O)(=O)CCNCc1nc(-c2ccc3ncnc(Nc4ccc(OCc5cccc(F)c5)c(Cl)c4)c3c2)cs1
outcome [1]: inactive [at 9.29 µM] | outcome [4]: inactive [at 9.52 µM]

CCCCCCCC[N+](C)(C)CCCCCCCC
Potency [1]: inactive

N[C@@H](C(=O)N[C@@H]1C(=O)N2C(C(=O)O)=C(CSc3cn[nH]n3)CS[C@H]12)c1ccc(O)cc1
Potency [4]: 18 µM (active)

C=CC(=O)c1ccc2ccccc2c1
Potency [1]: inactive | Potency [3]: inactive | Potency [4]: inactive

Cc1nc2c(O)cccc2c(=O)[nH]1
Potency [1]: inactive | Potency [2]: inactive | Potency [3]: inactive

CN1CCN(CCC=C2c3ccccc3Sc3ccc(S(=O)(=O)N(C)C)cc32)CC1
Potency [1]: 23.1 µM (active) | Potency [4]: inactive

C#Cc1cccc(Nc2ncnc3cc(OC)c(OC)cc23)c1
Potency [1]: 9.2 µM (active) | Potency [2]: 14.6 µM (active) | Potency [3]: 20.6 µM (active) | Potency [4]: inactive

C[N+]1(C)CCN(CC(O)(c2ccccc2)C2CCCCC2)CC1 (stereo unspecified)
Potency [4]: inactive

COc1cc(F)ccc1-c1ncnc(Nc2cccc(CS(C)(=N)=O)c2)n1 (stereo unspecified)
Potency [1]: 5.17 µM (active) | Potency [2]: 0.525 µM (active) | Potency [3]: 0.372 µM (active) | Potency [4]: inactive | Potency [5]: inactive

COc1c(Nc2ncc(Cl)c(N[C@H]3[C@H](C(N)=O)[C@@H]4C=C[C@@H]3C4)n2)ccc2c1CCC(N1CCOCC1)CC2 (stereo partly specified)
Potency [1]: 4.11 µM (active) | Potency [2]: 1.05 µM (active) | Potency [3]: 3.32 µM (active)

CN(C)Cc1cccc(N=C(c2ccccc2)c2c(O)[nH]c3cc(C(N)=O)ccc23)c1
Potency [1]: inactive | Potency [2]: 16.4 µM (active) | Potency [3]: inactive | Potency [4]: inactive | Potency [5]: inactive

O=C1NC(=O)/C(=C/c2ccc3nccc(-c4ccncc4)c3c2)S1
Potency [1]: 3.66 µM (active) | Potency [2]: 920 nM (active) and 332 nM (active) | Potency [3]: 920 nM (active) and 525 nM (active) | Potency [4]: inactive | Potency [5]: inactive

COC(=O)[C@]12CCC(C)(C)C[C@@H]1[C@@H]1C(=O)C=C3[C@]4(C)C=C(C#N)C(=O)C(C)(C)[C@@H]4CC[C@@]3(C)[C@]1(C)CC2
Potency [1]: 1.46 µM (active)

CCN(CC)C(=O)c1cc(S(=O)(=O)Cc2ccccc2)c(N2CCC(c3ccccc3)CC2)cc1N(CC)CCN(C)C
Potency [1]: 16.4 µM (active) | outcome [7]: inactive

C=CC(=O)Nc1cccc(C)c1Nc1ncc2cc(-c3c(Cl)c(OC)cc(OC)c3Cl)ccc2n1
Potency [1]: 9.2 µM (active) | Potency [2]: 3.66 µM (active) | Potency [3]: 4.11 µM (active) | Potency [4]: inactive | Potency [5]: inactive | Z-AUC [6]: -0.505 (inactive) | Z-AUC [6, 8]: -0.983 | Z-AUC ([6]; measured here: PEO4 Z-AUC): -1.33

COc1cc(/C=C(\C#N)C(N)=O)cc(CSc2nc3ccccc3s2)c1O
Potency [1]: inactive | Potency [2]: inactive | Potency [3]: inactive | Potency [4]: inactive

Cn1cc(C2=C(c3cn(CCCSC(=N)N)c4ccccc34)C(=O)NC2=O)c2ccccc21
Potency [1]: inactive | Potency [2]: 1.46 µM (active) | Potency [3]: 1.64 µM (active)

C#C[C@]1(OC(C)=O)CC[C@H]2[C@@H]3CCC4=CC(=O)CC[C@@H]4[C@H]3CC[C@@]21C
Potency [1]: 3.66 µM (active) | Potency [4]: inactive

Nc1ncnc2c1c(I)cn2C1OC(CO)C(O)C1O (stereo unspecified)
Potency [1]: 2.31 µM (active) | Potency [2]: 1.84 µM (active) | Potency [3]: 1.03 µM (active) | Potency [4]: inactive

C[C@H]1COCCN1c1cc(C2(S(=O)(=O)C3CC3)CC2)nc(-c2ccc(NC(=S)NCCO)cc2)n1
Potency [1]: 0.731 µM (active) | Potency [2]: 0.059 µM (active) | Potency [3]: 0.0934 µM (active) | Potency [4]: inactive | Potency [5]: inactive | Z-AUC [6]: -1.32 (inactive) | Z-AUC [6, 8]: -1.07 | Z-AUC ([6]; measured here: PEO4 Z-AUC): -1.96

CCOc1ccc(/C=C2\SC(=O)N(CCN)C2=O)cc1
Potency [1]: inactive | Potency [2]: inactive | Potency [3]: inactive

Cc1nc(CN(C)c2ncnc3ccc(-c4ccc5c(c4)OCO5)cc23)cs1
Potency [1]: 20.6 µM (active) | outcome [7]: inactive | Potency [2]: 8.2 µM (active) | Potency [3]: 9.2 µM (active) | Potency [4]: inactive
